Results on 1 molecule are retold here after PubChem BioAssay AID504602 (National Center for Advancing Translational Sciences (NCATS), 2011).

Inconclusive results are not listed. Active and inactive are the calls of the source. Calls follow the shape of the dose curve; as a rule, active = well fitted curve in the direction sought with a large enough effect; inconclusive = small, poorly fitted or top-dose-only effect, or effect the other way, or another doubt; inactive = no such curve, though single readings can be large or run the other way.

The assay in a line: Quantitative high throughput screen to test cell viability of anti-malarial compounds targeting the delayed death phenotype. The text has this:
The biochemical processes that make this organelle essential for erythrocytic stage parasites are not well understood. However, antibiotics, such as azithromycin and tetracycline, which target the apicoplast translational machinery, have a potent antimalarial effect. […] We have developed a cell-based assay that measures parasite growth based on the expression of an integrated copy of a firefly luciferase reporter. To detect small molecules that cause this 'delayed death' phenotype, erythrocytes infected with the luciferase-expressing parasites were incubated with compounds for either one or two generations, corresponding to 48 and 96 hours, respectively. Compounds that inhibit parasite growth in the second generation, but not the first, should be enriched in antimalarials that target the apicoplast. Growth inhibition is detected by a decrease in luciferase activity. The goal of this counterscreen is to measure the cytoxoxicity (against HepG2 cell line) of a set of anti-malarial compounds that target the delayed death pheonotype as identified by the qHTS assay that inhibit the development of the apicoplast in the malarial parasite Plasmodium falciparum. NIH Molecular Libraries Probe Production Network [MLPCN] […]
Cells were plated at a density of 2000 cells/well/5uL in 1536 well white tissue culture plate with culture medium. […] Luminescence was measured using ViewLux (1 second, slow, 2X).

As for `C[C@@H]1CN([C@@H](C)CO)C(=O)c2cc(NC(=O)Nc3ccccc3)ccc2O[C@@H](C)CCCCO[C@H]1CN(C)C(=O)Oc1ccccc1`, the outcome was inactive.
